Results as given in the supplement of paper PMC12067093, “Discovery and optimisation of a covalent ligand for TRIM25 and its application to targeted protein ubiquitination” (Chemical Science, 2025).
Targets with the largest changes are over-represented here; the source holds about 21,000 in all.

Experiments:
compound 10 = compound: Cc1cc(ccc1-c1ccccc1)C(=O)N1CCCN(CC1)C(=O)CCl [compound 10]; experiment: probe-labelled cysteine peptide fold change vs DMSO (competition) (log2 fold change); higher = less target engagement (more negative = stronger competition); details: THP-1, incubation time: 4 h
[1] = compound: CC1Cc2ccccc2N1C(=O)C1CCCN(C1)C(=O)CCl (mixture of isomers) [TRIM25 ligand 11 (diastereomer mixture)]; experiment: as above; details: THP-1, incubation time: 4 h

Sequence of UniProt Q92610 (Q92610 whole entry, looked up): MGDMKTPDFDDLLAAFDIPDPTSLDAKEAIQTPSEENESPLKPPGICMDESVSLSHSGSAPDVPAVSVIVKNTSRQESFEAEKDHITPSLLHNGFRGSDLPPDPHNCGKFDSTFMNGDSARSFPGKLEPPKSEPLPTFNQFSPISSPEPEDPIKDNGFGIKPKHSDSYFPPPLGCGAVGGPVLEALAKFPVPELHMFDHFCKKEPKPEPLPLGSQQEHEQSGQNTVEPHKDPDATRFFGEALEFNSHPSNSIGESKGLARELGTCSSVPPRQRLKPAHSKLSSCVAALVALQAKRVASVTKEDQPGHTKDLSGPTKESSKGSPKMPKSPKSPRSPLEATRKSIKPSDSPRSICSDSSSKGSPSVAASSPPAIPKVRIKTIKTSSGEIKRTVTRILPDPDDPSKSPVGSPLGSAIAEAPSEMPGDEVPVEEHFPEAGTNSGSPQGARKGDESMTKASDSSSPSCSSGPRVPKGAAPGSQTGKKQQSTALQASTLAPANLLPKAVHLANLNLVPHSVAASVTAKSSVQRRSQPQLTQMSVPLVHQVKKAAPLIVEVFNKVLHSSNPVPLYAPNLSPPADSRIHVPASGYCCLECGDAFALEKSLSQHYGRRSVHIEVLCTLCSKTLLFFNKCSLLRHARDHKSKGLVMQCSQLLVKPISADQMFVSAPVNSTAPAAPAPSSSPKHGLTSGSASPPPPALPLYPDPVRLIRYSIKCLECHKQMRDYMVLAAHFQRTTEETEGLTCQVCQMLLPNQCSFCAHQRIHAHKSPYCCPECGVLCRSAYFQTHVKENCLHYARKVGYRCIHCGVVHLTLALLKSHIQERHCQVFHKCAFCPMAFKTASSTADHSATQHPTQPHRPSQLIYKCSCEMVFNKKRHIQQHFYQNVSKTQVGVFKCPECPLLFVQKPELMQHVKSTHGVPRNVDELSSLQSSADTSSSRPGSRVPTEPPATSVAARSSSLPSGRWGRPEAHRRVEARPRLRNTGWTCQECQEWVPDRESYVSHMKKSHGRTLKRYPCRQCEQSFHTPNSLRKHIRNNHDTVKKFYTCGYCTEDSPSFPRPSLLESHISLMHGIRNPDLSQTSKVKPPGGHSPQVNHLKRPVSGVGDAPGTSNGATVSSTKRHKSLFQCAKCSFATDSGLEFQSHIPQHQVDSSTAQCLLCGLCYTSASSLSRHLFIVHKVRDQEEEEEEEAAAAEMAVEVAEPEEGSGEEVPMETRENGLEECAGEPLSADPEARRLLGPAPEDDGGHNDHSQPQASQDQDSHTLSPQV
Sequence of UniProt Q8N302 (Q8N302 whole entry, looked up): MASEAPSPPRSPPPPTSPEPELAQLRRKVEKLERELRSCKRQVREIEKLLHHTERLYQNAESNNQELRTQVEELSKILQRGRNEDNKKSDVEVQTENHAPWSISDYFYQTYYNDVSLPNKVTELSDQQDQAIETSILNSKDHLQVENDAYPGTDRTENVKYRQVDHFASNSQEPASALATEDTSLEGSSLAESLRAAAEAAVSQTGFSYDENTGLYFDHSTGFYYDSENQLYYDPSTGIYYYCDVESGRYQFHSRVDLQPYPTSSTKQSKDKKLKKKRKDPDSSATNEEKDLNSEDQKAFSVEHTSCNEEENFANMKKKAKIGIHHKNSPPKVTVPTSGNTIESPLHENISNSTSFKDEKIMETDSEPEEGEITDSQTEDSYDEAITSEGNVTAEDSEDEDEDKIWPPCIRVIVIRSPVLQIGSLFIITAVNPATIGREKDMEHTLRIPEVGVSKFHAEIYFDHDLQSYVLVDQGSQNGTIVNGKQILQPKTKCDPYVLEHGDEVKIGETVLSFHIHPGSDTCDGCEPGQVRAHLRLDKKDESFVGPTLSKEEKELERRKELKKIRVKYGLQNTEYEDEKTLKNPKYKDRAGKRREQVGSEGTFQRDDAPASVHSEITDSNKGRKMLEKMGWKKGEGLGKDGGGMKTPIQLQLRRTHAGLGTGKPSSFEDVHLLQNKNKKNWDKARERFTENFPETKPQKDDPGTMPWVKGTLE
Sequence of UniProt O95218 (O95218 whole entry, looked up): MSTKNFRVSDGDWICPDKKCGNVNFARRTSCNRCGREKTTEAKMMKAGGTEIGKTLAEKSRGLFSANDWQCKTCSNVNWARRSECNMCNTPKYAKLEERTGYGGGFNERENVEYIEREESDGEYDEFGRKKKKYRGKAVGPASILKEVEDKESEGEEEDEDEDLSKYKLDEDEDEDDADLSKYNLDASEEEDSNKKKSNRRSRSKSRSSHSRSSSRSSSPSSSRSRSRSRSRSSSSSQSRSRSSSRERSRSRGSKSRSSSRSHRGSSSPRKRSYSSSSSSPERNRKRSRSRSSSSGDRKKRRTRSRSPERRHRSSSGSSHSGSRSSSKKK
Sequence of UniProt Q562E7 (Q562E7 whole entry, looked up): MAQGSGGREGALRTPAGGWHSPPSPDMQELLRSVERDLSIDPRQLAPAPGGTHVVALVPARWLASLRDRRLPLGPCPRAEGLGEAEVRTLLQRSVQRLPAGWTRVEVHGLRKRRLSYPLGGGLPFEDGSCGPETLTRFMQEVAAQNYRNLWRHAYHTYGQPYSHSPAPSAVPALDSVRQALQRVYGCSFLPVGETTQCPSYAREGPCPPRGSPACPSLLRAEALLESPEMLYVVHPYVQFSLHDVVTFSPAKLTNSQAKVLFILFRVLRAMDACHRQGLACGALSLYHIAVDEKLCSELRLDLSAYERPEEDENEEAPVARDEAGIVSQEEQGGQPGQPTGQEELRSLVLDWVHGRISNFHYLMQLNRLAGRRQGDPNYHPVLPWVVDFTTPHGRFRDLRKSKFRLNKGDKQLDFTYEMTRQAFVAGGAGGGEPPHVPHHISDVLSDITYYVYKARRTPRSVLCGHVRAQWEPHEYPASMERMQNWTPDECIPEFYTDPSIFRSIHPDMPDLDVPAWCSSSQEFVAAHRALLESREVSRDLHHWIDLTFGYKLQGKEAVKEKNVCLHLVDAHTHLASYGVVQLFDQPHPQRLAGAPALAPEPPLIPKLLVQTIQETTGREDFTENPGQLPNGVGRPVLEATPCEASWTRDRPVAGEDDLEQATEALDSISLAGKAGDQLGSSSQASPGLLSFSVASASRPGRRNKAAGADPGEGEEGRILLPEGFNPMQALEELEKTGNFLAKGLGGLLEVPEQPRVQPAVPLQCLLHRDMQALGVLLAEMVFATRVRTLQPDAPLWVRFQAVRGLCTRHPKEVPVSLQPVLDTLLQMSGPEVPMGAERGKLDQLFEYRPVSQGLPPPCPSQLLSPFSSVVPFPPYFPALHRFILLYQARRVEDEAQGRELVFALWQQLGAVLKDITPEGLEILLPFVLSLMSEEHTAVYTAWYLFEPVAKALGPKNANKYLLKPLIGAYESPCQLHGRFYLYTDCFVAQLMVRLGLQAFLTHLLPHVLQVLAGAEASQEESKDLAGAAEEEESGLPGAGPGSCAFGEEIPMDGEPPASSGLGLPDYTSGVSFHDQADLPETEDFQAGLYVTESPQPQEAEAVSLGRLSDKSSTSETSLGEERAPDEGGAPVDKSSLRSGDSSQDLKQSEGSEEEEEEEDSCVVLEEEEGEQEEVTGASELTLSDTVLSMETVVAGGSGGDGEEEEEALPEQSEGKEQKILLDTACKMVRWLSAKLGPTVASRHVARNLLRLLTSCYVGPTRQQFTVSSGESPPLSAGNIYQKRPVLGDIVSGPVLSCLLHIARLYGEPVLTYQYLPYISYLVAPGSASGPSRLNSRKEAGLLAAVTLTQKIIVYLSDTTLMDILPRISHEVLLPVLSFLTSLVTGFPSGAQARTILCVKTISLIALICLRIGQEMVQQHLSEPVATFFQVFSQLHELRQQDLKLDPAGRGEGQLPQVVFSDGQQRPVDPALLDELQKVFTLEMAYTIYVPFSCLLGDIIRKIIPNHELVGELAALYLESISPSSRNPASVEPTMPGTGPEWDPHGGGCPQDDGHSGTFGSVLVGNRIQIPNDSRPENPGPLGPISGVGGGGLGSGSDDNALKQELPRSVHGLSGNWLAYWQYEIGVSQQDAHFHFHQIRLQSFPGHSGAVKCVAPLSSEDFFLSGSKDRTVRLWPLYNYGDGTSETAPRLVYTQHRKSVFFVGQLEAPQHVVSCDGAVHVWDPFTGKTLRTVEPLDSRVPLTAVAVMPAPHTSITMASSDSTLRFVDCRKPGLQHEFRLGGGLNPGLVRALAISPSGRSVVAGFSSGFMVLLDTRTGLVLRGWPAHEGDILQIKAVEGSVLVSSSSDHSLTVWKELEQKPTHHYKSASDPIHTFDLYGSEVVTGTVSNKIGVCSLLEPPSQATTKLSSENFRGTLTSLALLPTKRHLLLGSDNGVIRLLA
Sequence of UniProt Q9HAD4 (Q9HAD4 whole entry, looked up): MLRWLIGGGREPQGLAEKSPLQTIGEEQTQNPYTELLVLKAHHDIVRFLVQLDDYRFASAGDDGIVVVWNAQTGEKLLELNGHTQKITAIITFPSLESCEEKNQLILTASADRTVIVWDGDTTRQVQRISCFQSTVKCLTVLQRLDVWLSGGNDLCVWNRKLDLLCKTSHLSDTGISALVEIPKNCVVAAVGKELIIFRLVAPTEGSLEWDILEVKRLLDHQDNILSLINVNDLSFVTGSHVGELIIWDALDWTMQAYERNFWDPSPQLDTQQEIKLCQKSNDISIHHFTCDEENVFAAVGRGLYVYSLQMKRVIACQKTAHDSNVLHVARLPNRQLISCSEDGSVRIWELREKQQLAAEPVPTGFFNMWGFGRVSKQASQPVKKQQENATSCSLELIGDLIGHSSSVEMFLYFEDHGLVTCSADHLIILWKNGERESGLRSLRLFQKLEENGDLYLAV
Sequence of UniProt Q9Y3S2 (Q9Y3S2 whole entry, looked up): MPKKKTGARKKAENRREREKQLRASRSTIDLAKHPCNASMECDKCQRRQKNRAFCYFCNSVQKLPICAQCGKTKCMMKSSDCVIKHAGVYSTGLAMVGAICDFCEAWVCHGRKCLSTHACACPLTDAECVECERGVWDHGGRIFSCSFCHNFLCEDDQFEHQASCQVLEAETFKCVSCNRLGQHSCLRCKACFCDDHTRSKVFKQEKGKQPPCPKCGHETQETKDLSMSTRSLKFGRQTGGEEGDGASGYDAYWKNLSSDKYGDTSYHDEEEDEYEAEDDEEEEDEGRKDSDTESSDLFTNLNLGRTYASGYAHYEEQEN

Target	probe-labelled cysteine peptide fold change (compound 10; 10 µM)	probe-labelled cysteine peptide fold change (compound 10; 50 µM)	probe-labelled cysteine peptide fold change ([1]; 10 µM)	probe-labelled cysteine peptide fold change ([1]; 50 µM)
ZBTB14_O43829_391_PFVCGSCTK (UniProt O43829)	0.104	-0.263	–	–
ACADVL_P49748_237_TSAVPSPCGK (UniProt P49748)	–	–	-0.126	-0.057
ZC3HAV1_Q7Z2W4_7_ADPEVCCFITK (UniProt Q7Z2W4)	0.158	0.175	–	–
WNK1_Q9H4A3_1135_VVECQLETHNRK (UniProt Q9H4A3)	0.208	0.14	–	–
AGGF1_Q8N302_494_CDPYVLEHGDEVK (UniProt Q8N302)	–	–	0.0808	0.0697
ZRANB2_O95218_20_CGNVNFAR (UniProt O95218)	-0.0495	-0.314	–	–
ACADS_P16219_109_GCASTGVIMSVNNSLYLGPILK (UniProt P16219)	–	–	0.201	0.216
ZNF451_Q9Y4E5_150_TGTINCGTK (UniProt Q9Y4E5)	-0.175	-1.18	–	–
ZNF592_Q92610_592_IHVPASGYCCLECGDAFALEK (UniProt Q92610)	-0.0351	-0.192	–	–
WIPI2_Q9Y4P8_430_LAYTDDLGAVGGACLEDEASALRLDEDSEHPPMILR (UniProt Q9Y4P8)	-0.352	-0.0492	–	–
A6NIZ1_A6NIZ1_118_VKDTDDVPMILVGNKCDLEDER<|>RAP1B_P61224_118_VKDTDDVPMILVGNKCDLEDER (UniProt P61224+A6NIZ1)	–	–	-0.583	-0.426
ZNHIT3_Q15649_30_VPYCSVVCFR (UniProt Q15649)	-0.0726	-1.11	–	–
XPO4_Q9C0E2_723_ANLVIQCENWWNLAK (UniProt Q9C0E2)	0.102	-0.0501	–	–
ZMYM2_Q9UBW7_612_LYNFCNSSCVAK (UniProt Q9UBW7)	-0.192	-1.33	–	–
YEATS2_Q9ULM3_565_QEDSLFASMPPLCPIGSHPK (UniProt Q9ULM3)	-0.301	-0.418	–	–
ADAM15_Q13444_409_ALLDGMGSCLFER (UniProt Q13444)	–	–	-0.145	0.146
XPO6_Q96QU8_324_NCVPMEFEEYLLR (UniProt Q96QU8)	-0.0141	0.145	–	–
ZNF598_Q86UK7_867_VCPTCQQVLAHGDASSHQALHAAR (UniProt Q86UK7)	0.228	0.187	–	–
ZMYM4_Q5VZL5_1499_SCVPNSPMWYSTFPIDPGTLDTMLTR (UniProt Q5VZL5)	-0.668	-0.33	–	–
ZNF691_Q5VV52_260_THTGERPYECTECGR (UniProt Q5VV52)	0.396	1.19	–	–
ZNF687_Q8N1G0_91_NTVCPEQSEALAGGSAGDGAQAAGVTK (UniProt Q8N1G0)	-0.392	-0.0527	–	–
ZYX_Q15942_467_AYHPHCFTCVVCAR (UniProt Q15942)	0.229	0.194	–	–
WDR77_Q9BQA1_172_AHAAQVTCVAASPHK (UniProt Q9BQA1)	0.0618	0.254	–	–
WDR5_P61964_205_IWDTASGQCLK (UniProt P61964)	0.16	0.0228	–	–
ZNHIT6_Q9NWK9_171_FVGQCIK (UniProt Q9NWK9)	-0.528	-0.0997	–	–

Target	probe-labelled cysteine peptide fold change (compound 10; 10 µM)	probe-labelled cysteine peptide fold change (compound 10; 50 µM)	probe-labelled cysteine peptide fold change ([1]; 10 µM)	probe-labelled cysteine peptide fold change ([1]; 50 µM)
ZBTB7A_O95365_490_DGCNGVPSR (UniProt O95365)	0.000157	-0.0775	–	–
ZC3HAV1_Q7Z2W4_513_VDDHDSEEICLDHLCK (UniProt Q7Z2W4)	0.0207	-0.396	–	–
WDR44_Q5JSH3_701_LITAANFCQNGK (UniProt Q5JSH3)	-0.0485	0.165	–	–
ZNF189_O75820_262_CSDCGK<|>ZSCAN22_P52741_466_CSDCGK<|>ZNF16_Q09FC8_435_CSDCGK<|>ZNF81_Q2M218_640_CSDCGK<|>ZNF134_Q5JVG2_290_CSDCGK<|>ZNF415_Q8N8J6_574_CSDCGK (UniProt Q8N8J6+Q5JVG2+Q2M218+Q09FC8+P52741+O75820)	0.0389	0.142	–	–
WDFY4_Q6ZS81_2226_TEDFVSCIENYR (UniProt Q6ZS81)	-0.17	-0.159	–	–
ZNF451_Q9Y4E5_476_TWFCECNQR (UniProt Q9Y4E5)	0.0139	0.0709	–	–
ZNF330_Q9Y3S2_120+122_CLSTHACACPLTDAECVECER (UniProt Q9Y3S2)	0.16	-0.138	–	–
ZER1_Q7Z7L7_337_RPLQFLGLFENSLCR (UniProt Q7Z7L7)	-0.124	-0.0583	–	–
ZNF562_Q6V9R5_17_EPICPFEEK<|>ZNF561_Q8N587_17_EPICPFEEK (UniProt Q8N587+Q6V9R5)	-0.186	-1.08	–	–
ZMYM2_Q9UBW7_608_LYNFCNSSCVAK (UniProt Q9UBW7)	-0.186	-1.35	–	–
WDR41_Q9HAD4_291_SNDISIHHFTCDEENVFAAVGR (UniProt Q9HAD4)	0.135	0.418	–	–
ZZEF1_O43149_728_DTEESVCGATLLLR (UniProt O43149)	-0.0306	-0.17	–	–
ZFAND2B_Q8WV99_134_HRHPLDHDCSGEGHPTSR (UniProt Q8WV99)	-0.148	0.178	–	–
WDR81_Q562E7_215_GSPACPSLLR (UniProt Q562E7)	-0.185	-0.529	–	–
ZC3H11A_O75152_588_SVLTPLRGDVASCNTQVAEK (UniProt O75152)	-0.0147	0.00571	–	–
XIAP_P98170_213_NWEPCDR (UniProt P98170)	-0.0911	-0.654	–	–
ZDHHC21_Q8IVQ6_112_CGHCVR (UniProt Q8IVQ6)	0.0718	-0.0337	–	–
WDR77_Q9BQA1_186_DSVFLSCSEDNR (UniProt Q9BQA1)	0.136	0.227	–	–
ZNF691_Q5VV52_176_CQESFR (UniProt Q5VV52)	-0.0275	-0.0396	–	–
YAE1_Q9NRH1_143_SITPPSHVVDLLDSIEDMDLCHVVPAEK (UniProt Q9NRH1)	-0.335	0.0421	–	–
ZCCHC3_Q9NUD5_385_GHAFAQCPK (UniProt Q9NUD5)	0.0381	-0.0115	–	–
ZC3HAV1_Q7Z2W4_168_QQICNQQPPCSR (UniProt Q7Z2W4)	0.0782	-0.158	–	–
ZW10_O43264_588_RLGTECFLAQMR (UniProt O43264)	0.00573	-0.0952	–	–
ZNF516_Q92618_165_KGAEGSACAPGEAK (UniProt Q92618)	0.0165	-0.317	–	–
